Screening data as filed in PubChem.
Sampled rows, rich in hits. Any-hit rate of the full collection: about 2.8%.
Exocytosis inh = LAMP-1 surface exposure blockers, TALL-104 cells – cell-based, flow cytometry, MLPCN library, primary screen; TALL-104 LAMP-1 surface exposure; cells stimulated with thapsigargin and PMA; inhibition, % at 10 µM; 0.66% of 360,000 active; AID 651702, 2012;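 active = inhibition above about 55%, limit read from the data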
PP1 inh = PP1-alpha phosphatase inhibitors, primary screen, counter-screen for PP5 inhibitor project, biochemical, fluorescence, OMFP substrate, single point; Serine/threonine-protein phosphatase PP1-alpha catalytic subunit (Homo sapiens), P62136; purified PP1alpha; inhibition, % at 6.7 µM; 0.9% of 320,000 active;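 active = inhibition above the mean inhibition of all tested compounds plus 3 SD, computed separately for each screening campaign, cut at about 15% in these data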
SKKanGAS inh = S. pyogenes SKKanGAS growth inhibitors in kanamycin, primary screen, streptokinase expression inhibitor project, SKKanGAS strain, BacTiter-Glo luminescence; 6 h; inhibition, % at 7.5 µM; 1.3% of 300,000 active; AID 1662, 2009;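 active = mean replicate score, as percent of positive control median, at least 50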;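 note: strain carries kanamycin resistance gene driven by streptokinase promoter and grows in 40 µg/ml kanamycin; loss of luminescence reflects streptokinase promoter inhibition or plain growth inhibition; 0% = median of DMSO wells and 100% = positive control at its reference dose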
IDE cell activ = human IDE activators in live cells, primary screen, fluorescence polarization, HEK cells, FAbeta-B substrate; 0.073% of 340,000 active; activation, % at 5.96 µM; Insulin-degrading enzyme (Homo sapiens), P14735; AID 493087, 2011; FAbeta-B cleavage; 0% vehicle, 100% cell-free pure enzyme wells;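 active = activation above the mean of all tested compounds plus 3 SD, set per screening campaign, cut at about 17% in these data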
Target sequence (P14735 whole entry, looked up): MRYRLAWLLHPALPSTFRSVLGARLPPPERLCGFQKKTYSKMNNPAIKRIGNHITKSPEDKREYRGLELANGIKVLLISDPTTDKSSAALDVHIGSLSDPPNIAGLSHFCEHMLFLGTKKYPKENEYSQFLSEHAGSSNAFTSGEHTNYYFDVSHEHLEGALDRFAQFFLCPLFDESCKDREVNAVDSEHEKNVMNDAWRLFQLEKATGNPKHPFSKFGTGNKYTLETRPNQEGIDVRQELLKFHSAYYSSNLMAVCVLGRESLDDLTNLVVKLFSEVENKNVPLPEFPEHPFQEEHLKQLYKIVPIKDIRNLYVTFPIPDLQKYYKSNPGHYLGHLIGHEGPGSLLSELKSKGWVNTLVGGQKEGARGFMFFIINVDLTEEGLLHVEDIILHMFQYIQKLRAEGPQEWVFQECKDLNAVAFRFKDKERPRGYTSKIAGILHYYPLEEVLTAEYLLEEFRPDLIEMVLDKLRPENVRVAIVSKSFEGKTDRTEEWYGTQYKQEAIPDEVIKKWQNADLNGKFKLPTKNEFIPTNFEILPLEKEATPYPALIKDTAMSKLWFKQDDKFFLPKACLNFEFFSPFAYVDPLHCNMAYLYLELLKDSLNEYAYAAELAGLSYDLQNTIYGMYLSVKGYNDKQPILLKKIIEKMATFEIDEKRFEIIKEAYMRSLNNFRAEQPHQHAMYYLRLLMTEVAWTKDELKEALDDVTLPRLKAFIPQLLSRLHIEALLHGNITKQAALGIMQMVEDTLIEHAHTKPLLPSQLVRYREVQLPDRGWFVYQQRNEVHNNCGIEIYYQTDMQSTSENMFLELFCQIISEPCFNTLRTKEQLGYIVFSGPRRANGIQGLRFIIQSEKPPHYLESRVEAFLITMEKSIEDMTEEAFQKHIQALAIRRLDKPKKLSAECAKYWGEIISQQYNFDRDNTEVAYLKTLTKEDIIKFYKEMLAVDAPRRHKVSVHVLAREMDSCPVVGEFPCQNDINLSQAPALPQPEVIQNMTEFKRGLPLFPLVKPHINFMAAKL
PP5 primary = PP5 phosphatase inhibitors, primary screen, biochemical, fluorescence. purified PP5c, OMFP substrate fluorescence. inhibition, % at 6.7 µM. 0.18% of 320,000 active. AID 1987, 2009;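 active = inhibition above the campaign's mean inhibition across all tested compounds plus 3 SD, cut at about 9.5% in these data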;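 note: 0% = DMSO only and 100% = 100 µM cantharidin control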
IDE inh = human IDE inhibitors in live cells, primary screen, fluorescence polarization, HEK cells, FAbetaB substrate. 0.41% of 320,000 active. FAbetaB cleavage. AID 434962, 2010. inhibition, % at 5.59 µM;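 active = percent inhibition above the average of all tested compounds plus 3 SD, set per screening campaign, cut at about 16% in these data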;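 note: IDE supplied by intact live HEK cells; FP after avidin binding of uncleaved biotin substrate so inhibition keeps polarization high; 0% = DMSO wells and 100% = 60 µM reference IDE inhibitor Ii1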
* hit, by the source's call; · = no result given; ! = a repeat was not active.

SMILES | Exocytosis inh | PP1 inh | SKKanGAS inh | IDE cell activ | PP5 primary | IDE inh
Oc1ccc(Cl)cc1Sc1cc(Cl)ccc1O | 2.7 | · | · | 2.8 | · | ·
C[C@H]1CN([C@@H](C)CO)C(=O)c2cc(C3=CCCC3)cnc2O[C@@H]1CN(C)C(=O)c1ccncc1 | 4.6 | · | · | · | · | ·
NC(=O)c1cc(C(=O)Cc2ccccc2)c[nH]1 | -5.9 | -0.1 | 92.3* | 3.4 | -0.5 | -2.5
COc1ccc(-n2nc(C(=O)c3cccs3)cc(-c3nc4ccccc4[nH]3)c2=N)cc1 | 22.5 | 4.5 | 58.4* | -0.2 | -0.1 | 1.4
COc1ccc(-c2cc([C@H]3[C@@H]4C=CCC[C@@]4(C)C(=O)N3Cc3ccccc3)ccc2F)cc1 | 8.2 | 4.2 | 41.3 | 1.7 | 2.0 | -3.8
CSc1nc(N)nc2c1ncn2Cc1ccccc1 | -0.7 | · | · | -3.7 | · | ·
S=c1[nH]nc(C2CCCCC2)n1/N=C/c1c(Cl)cccc1Cl | -9.4 | -8.5 | 52.2* | -0.9 | -2.7 | 11.7
CC(C)(C)OC(=O)CN1C(=O)S/C(=C\c2ccc(-c3cccc(C(=O)O)c3)o2)C1=O | · | 10.0 | 25.5 | · | 2.7 | 4.3
Cc1ccc(C(=O)C2=C(O)C(=O)N(Cc3cccnc3)C2c2ccc(Br)cc2)o1 (centres undefined) | -20.5 | 18.7* | 13.7 | -0.9 | 2.8 | 4.5
O=C(N/N=C/c1c(O)n(-c2ccccc2Cl)c(=O)c2ccccc12)c1cccnc1 | 22.4 | · | 71.4* | -4.2 | · | ·
COC(=O)[C@@]12CCCCN1[C@H](c1ccc(-c3ccc(C(C)=O)cc3)cc1)[C@@H]1C(=O)N(C)C(=O)[C@@H]12 | -8.5 | -1.0 | 2.7 | 4.2 | 3.7 | -0.1
O=c1/c(=C/c2ccc(O)c([N+](=O)[O-])c2)sc2nc3ccccc3n12 | 70.4* | · | · | · | · | ·
CCN1CCN(c2c(/C=C3\SC(=S)N(Cc4ccco4)C3=O)c(C)c(C#N)c(=O)n2C)CC1 | 18.8 | 9.3 | -2.4 | -62.4 | -0.9 | 65.9*
CC[C@@]1(O)C(=O)OCc2c1cc1n(c2=O)Cc2cc3c(CN(C)C)c(O)ccc3nc2-1 | -0.1 | -16.8 | -5.0 | 24.1* | 2.4 | -2.8
CC(=O)N1CCC(=O)Nc2ccc([N+](=O)[O-])cc21 | -1.6 | -0.2 | 14.8 | 20.1* | -2.1 | 9.1
COc1cc(COCC(O)CN2C(C)CCCC2C)cc(OC)c1OC (centres undefined) | -0.8 | -2.1 | 10.8 | 1.8 | -1.2 | 0.3
C#CCCc1cscc1/C=[N+](\[O-])c1ccc(C(=O)OCC)cc1 | 1.7 | 15.3* | · | 1.6 | -1.5 | 0.8
CCOc1ccc(CN(C(=O)c2cc(=O)c3cc(C)cc(C)c3o2)C2CCS(=O)(=O)C2)cc1 (centres undefined) | -39.3 | -0.5 | -6.0 | 2.1 | 3.5 | 8.8
C#CCN1CCc2onc(-c3ccc(Br)cc3)c2C1=O | -1.2 | · | · | · | · | ·
N#Cc1c(-c2ccco2)cc(C2CC2)nc1N | -2.3 | 1.6 | 1.3 | 0.8 | -1.6 | -5.4
CCOC1=C2CN(S(=O)(=O)c3ccc(C)cc3)[C@H](c3ccccc3)C[C@@H]2N(S(=O)(=O)c2ccc(C)cc2)[C@H](c2cccs2)C1 | 3.3 | · | · | · | · | ·
COC(=O)c1c(NC(=O)Cc2cccs2)sc2c1CCCC2 | -1.9 | 2.2 | 68.7* | 1.2 | 3.2 | 7.6
CCOc1cc(CNc2cccc3[nH]c(C)nc23)ccc1OC | -14.8 | -3.6 | 1.6 | 2.7 | -0.5 | -1.9
COc1ccc(-c2cc3nc4n(c(=O)c3s2)CCC4)cc1 | -2.2 | 1.3 | 99.1* | 2.3 | 2.6 | 2.7
O=C(Nc1nc(-c2cccs2)cs1)c1ccc(S(=O)(=O)N2CCCCC2)cc1 | 1.9 | 7.0 | 22.9 | 7.2 | -1.7 | 6.6
SMILES | Exocytosis inh | PP1 inh | SKKanGAS inh | IDE cell activ | PP5 primary | IDE inh
CC(C)c1ccc2nc3sc(C(=O)N4CCc5ccccc5C4)c(N)c3cc2c1 | 5.5 | 0.2 | 53.6* | -4.6 | 1.0 | -2.9
CCN1CCc2nc3sc(C(=O)N4CCc5ccccc5C4)c(N)c3cc2C1 | -5.0 | 12.4 | 7.8 | 0.0 | 3.6 | 6.4
CN1CCN(Cc2nc3ccccc3c(=O)n2Cc2nc(-c3ccc4ccccc4c3)cs2)CC1 | 64.8*! | 8.1 | 12.2 | 4.0 | 1.4 | -1.4
Cc1c(Cl)cccc1-c1ccc(CNCc2ccccn2)o1 | 49.0 | 12.6 | 82.8* | -0.8 | -1.0 | -4.9
CCCc1nc(SCC(=O)N2CCCCCC2)c2c(=O)n(C)c(=O)n(C)c2n1 | · | 0.8 | 50.1* | · | 4.5 | 2.3
COC(=O)c1ccc(C2C(C(=O)c3cc4ccccc4o3)=C(O)C(=O)N2c2cc(C)on2)cc1 (centres undefined) | -1.6 | 26.6* | 23.4 | -0.8 | -3.6 | 2.1
CCOc1cc(/C=C2/NC(=S)NC2=O)ccc1OCc1ccc([N+](=O)[O-])cc1 | -0.1 | 0.6 | 74.4* | 1.5 | -0.8 | 1.8
COc1cc(Br)cc(/C=C/c2ccc3cccc(O)c3n2)c1O | -6.3 | 8.5 | 101.5* | -7.7 | 4.2 | 8.6
COc1ccc(CCN(C)Cc2ccc(C(=O)Nc3ccccc3)cc2)cc1OC | 6.7 | -0.1 | -4.7 | 5.3 | -0.1 | 1.4
COc1cc(N=c2ssnc2Cl)cc(OC)c1OC | 99.3* | -0.3 | -7.9 | -27.1 | 3.8 | 8.4
CCOC(=O)c1cc(C#N)c(SCC(=O)c2cc(C#N)c(SC)nc2C)[nH]c1=O | 0.1 | 9.6 | 35.6 | -13.4 | 2.9 | 14.2
CCS(=O)(=O)Nc1ccc(-c2cc(-c3ccccc3)c3cc(C)ccc3n2)cc1 | 2.3 | 6.3 | 95.4* | 5.7 | 6.8 | 9.2
COc1ccccc1OCCCCCc1c(C)n[nH]c1C | 0.4 | 2.4 | 66.4* | 9.2 | 0.7 | -6.0
C=C(C)COc1ccc(-c2[nH]ncc2Oc2ccccc2OCC)c(O)c1 | 3.8 | 3.1 | 76.5* | 3.1 | 3.1 | -0.3
CCc1cc(Cn2nc(-c3ccccc3)cc2C(=O)NCc2ccc(C)cc2)on1 | 2.9 | -0.6 | 37.4 | 0.2 | 1.0 | 0.4
CC1=C(C(=O)Nc2ccc(C)cn2)C(c2cnn(C)c2)C2=C(CCCC2=O)N1 (centres undefined) | -4.3 | -1.6 | -6.9 | 0.1 | 1.9 | -1.3
OC(CNCc1ccc(Cl)cc1)C(F)(F)F (centres undefined) | 0.0 | -0.4 | 1.9 | -3.3 | -1.4 | -0.4
COc1ccccc1-n1c(SCC(=O)Nc2ccc(C)cc2)nc(O)cc1=O | 3.3 | 12.1 | 63.4* | -5.7 | -0.6 | -6.4
CN(C)C(=O)c1cccc(-c2cccc3nccn23)c1 | 0.6 | · | · | · | · | ·
